Data from PubChem BioAssay AID1045 (SRMLSC, 2008).
Among all 1,500 compounds or so, about 1,400 (93%) were called active. The set was probably picked from earlier hits. A selection follows. Entries with a potency or affinity are not part of this list. Values without a mark were called inactive. No rule for the calls is given here.

assay: viability of HCT116 lacking mutant beta-catenin – cell-based, human colon tumor, dose response (AID 1045); conditions: HCT116 beta-catenin knockout viability, CellTiter-Glo, 60 h; series mostly up to 30 µM; viability: at the top concentration

First: CCCNC(=O)OC[C@H]1O[C@H](CCO/N=C/[C@@H](NS(=O)(=O)c2ccc(C)cc2)[C@H](C)/C=C/CC(=O)OC)C=C[C@@H]1Oc1ccc(OC)cc1
Second: COc1ccc(-n2c(O)c(/C=N/NS(=O)(=O)c3ccc(C)cc3)c3ccccc3c2=O)cc1OC
The “viability” value of the first is higher: 90.3% for the first, 80.6% for the second.

Going from O=C(Nc1ccccc1Cl)NC1(C(=O)N2CCCC2)CCCCC1 to O=C(Nc1cccc(C(F)(F)F)c1)NC1CCCCC1, the “viability” value falls from 94.7% to 93.5%.

First: Cc1ccc(C(=O)c2coc3c2C(=O)C(=O)c2ccccc2-3)cc1
Second: Cc1ccc(C(=O)NCCc2nnc(SCC(=O)Nc3nc(-c4ccccc4)cs3)n2C)cc1
The “viability” value of the first is lower: 91.4% for the first, 92.9% for the second.

Compared with CCCC(=O)Nc1sc2c(c1C#N)CCCCC2, O=C(Nc1cccc(-c2nnc(-c3ccccc3)o2)c1)C1CCCCC1 is lower in “viability” value: 98.2% for the first, 95.4% for the second.

Compared with CCN1CCN(Cc2ccc(OCc3ccccc3)cc2)CC1, O=C(NCc1ccco1)C1CCN(S(=O)(=O)Cc2ccccc2)CC1 is higher in “viability” value: 86.3% for the first, 98.3% for the second.

Going from S=C(NCCc1ccc(Cl)cc1)Nc1ccc(Cl)cc1Cl to O=C(NC(=S)Nc1ccc2c(c1)OCO2)c1ccc(Cl)cc1, the “viability” value rises from 84.2% to 87.5%.

Going from C=C1C(O)C[C@H]2C(=C)CCC3[C@H](OC(=O)[C@]3(O)CO)[C@@H]12 (stereo not given in full) to COC(=O)C1=C(C)N(Cc2ccco2)C(=O)N[C@@H]1c1cccc(C(F)(F)F)c1, the “viability” value falls from 103% to 83%.

Compared with Cc1ccc2cc3cc(C(=O)NCc4ccc5c(c4)OCO5)oc3nc2c1, CCN1CCN(c2cc(C)c3cc(NC(=O)c4ccc5c(c4)OCO5)ccc3n2)CC1 is lower in “viability” value: 90.1% for the first, 87.7% for the second.

Compared with Nc1nnc(SCc2ccc(Cl)cc2)s1, CCn1c(Cc2ccc(OC)cc2)nnc1SCC(=O)Nc1cccc(C(=O)OC)c1 is higher in “viability” value: 91.9% for the first, 103% for the second.

First: COC(=O)CN1C(C)=Nc2ccc(Br)cc2C1c1ccccc1 (stereo not given)
Second: COCCN1C(=O)c2oc3ccccc3c(=O)c2C1c1ccc(OC)c(OC)c1 (stereo not given)
The “viability” value of the first is higher: 91.8% for the first, 89.8% for the second.

First: CCN(CC)S(=O)(=O)c1ccc(NC2CCCc3ccccc32)nc1 (stereo not given)
Second: Cc1ccccc1NC(=O)c1ccc2c(c1)OCCO2
The “viability” value of the first is lower: 83.6% for the first, 88.1% for the second.

Compared with COc1ccc(-c2cc(C(F)(F)F)nc(S(C)(=O)=O)n2)cc1OC, COc1ccc(-c2cc(C(F)F)n3ncc(C(=O)n4ccnc4C)c3n2)cc1 is higher in “viability” value: 81.2% for the first, 86.4% for the second.

First: CSc1n[nH]c(NCc2cccs2)n1
Second: Cc1cc(C)n(C(=O)CNc2ccc(C)c(C)c2)n1
The “viability” value of the first is higher: 102% for the first, 91.1% for the second.

Going from CCCC/C(C)=N\NC(=O)CNS(=O)(=O)c1ccc([N+](=O)[O-])cc1 to CCOC(=O)c1c(-c2ccc(C)cc2)csc1NC(=O)/C(C#N)=C/c1ccc(O)c(OC)c1, the “viability” value falls from 97.5% to 90.9%.

Going from O=C(Nc1cccc(C(F)(F)F)c1)/C(=C\c1ccco1)NC(=O)c1cccs1 to O=C(Nc1ccc(-c2nc3ccccc3o2)cc1)c1cccnc1, the “viability” value rises from 82% to 103%.
